Source: PubChem BioAssay (NCI)
About 83,000 compounds went through this panel and 20% of them were active in at least one assay; those are over-represented in the sample as a whole.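 Results are percent growth after 48 hours of single-concentration exposure. 100 means growth as in untreated cells, lower positive values show inhibition; negative values down to -100 show cell death.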 The source made the active and inactive calls. How the source made its calls: active means growth percent below 10; inactive means the rest.

What follows are compounds tested on SK-MEL-2 melanoma (assay: NCI-60 one-dose screen, 48 h (100 = growth as untreated, 0 = no growth, -100 = all killed)). Details: 10 µM unless noted.

SMILES | growth
O=C(CCCCCCNC(=O)C(O)(O)C(F)(F)F)Nc1nc2ccccc2s1 | -7.95% (active)
CNC(=O)c1cc(Oc2ccc3c(c2)sc2nc(-c4ccc(N(C)C)cc4)cn23)ccn1 | 59.7% (inactive)
CC1=C(C)C(=O)C(Nc2cccc(C)c2)=C(Br)C1=O | 117% (inactive)
CC(=C(c1ccc(OCCCN(C)C)cc1)c1ccc(OCCCN(C)C)cc1)c1ccc(Cl)cc1 | 99.3% (inactive)
COc1cc(C(=O)c2cc(C(C)=O)c3cccc(C)n23)cc(OC)c1OC | -11.8% (active)
C#Cc1nc(/C=C/CCCCCCC(=O)NO)cs1 | 96.1% (inactive)
CCCCCc1ccc(S(=O)(=O)Nc2cc(-c3csc(N)n3)ccc2OC)cc1 | 112% (inactive)
CCCc1cc2cc(-n3nc(CC)c4c3CC(C)(C)CC4=O)cc(NC3CCC(O)CC3)c2c(=O)[nH]1 (centres undefined) | 53.1% (inactive)
Cc1ccc(-c2cc3nc(C(Cl)Cl)nc(-c4ccc(S(=O)(=O)N(C)C)cc4)n3n2)cc1 | 113% (inactive)
